Test results as given in paper PMC6792352, “Limited Chemical Structural Diversity Found to Modulate Thyroid Hormone Receptor in the Tox21 Chemical Library” (Environmental Health Perspectives, 2019).
Structures can show the parent of a compound that is named as a salt.

The compounds below were run on thyroid hormone receptor (endogenous TRα and TRβ). Details: read-out: Average AC50 (uM) GH3-TRE-Antag, antagonist mode, 1 nM T3, no GH3 cytotoxicity hit.
Design: species or system GH3-TRE-Luc (rat pituitary); GH3-TRE-Luc luciferase reporter, antagonist mode against 1 nM T3, loss of signal, qHTS

| Compound | AC50 [µM] |
| --- | --- |
| OCCCCCCCCCCCCBr [12-Bromo-1-dodecanol] | 85.6 |
| C=C(C#N)C(=O)OCC [Ethyl cyanoacrylate] | > 90 |
| CCCCOC(=O)/C=C\C(=O)OCCCC [Dibutyl maleate] | 37.6 |
| CCCCC(CC)COC(=O)/C=C/c1ccc(OC)cc1 (stereo not drawn) [2-Ethylhexyl trans-4-methoxycinnamate] | > 90 |
| CCCc1c(OCCCCc2nnn[nH]2)ccc(C(C)=O)c1O [Tomelukast] | 49.2 |
| CN(C)c1ccc(SC#N)cc1 [4-(Dimethylamino)phenylthiocyanate] | 59.1 |
| COc1cc(NC(=O)CC(C)=O)c(OC)cc1Cl [4'-Chloro-2',5'-dimethoxyacetoacetanilide] | > 90 |
| Nc1nc(N)c2nc(-c3ccccc3)c(N)nc2n1 [Triamterene] | 39.2 |
| [O-][N+](=Nc1ccccc1)c1ccccc1 [Azoxybenzene] | > 50 |
| CN(C)[C@@H]1C(O)=C(C(N)=O)C(=O)[C@@]2(O)C(O)=C3C(=O)c4c(O)ccc(Cl)c4[C@@](C)(O)[C@H]3C[C@@H]12 [Chlortetracycline hydrochloride] | > 20 |
| CCCCCCCCCCCC(=O)N(C)CC(=O)O [N-Dodecanoyl-N-methylglycine] | > 90 |
| CC1(CO)CN(c2ccccc2)NC1=O (centres unmarked) [4-(Hydroxymethyl)-4-methyl-1-phenylpyrazolidin-3-one] | 82.6 |
| COC(=O)Nc1ccc(Cl)c(Cl)c1 [Swep] | > 90 |
| COc1ccc2c(c1)c1c3n2CCN(C)C3=NCC1 [Metralindole] | 28.1 |
| Cc1cc(-n2c(=O)[nH]c(=O)n(C)c2=O)ccc1Oc1ccc(S(=O)(=O)C(F)(F)F)cc1 [Toltrazuril sulfone] | 51.6 |
| O=C(Nc1ccccc1)c1ccccc1O [Salicylanilide] | 48.9 |
| Cc1cccc(N(C)C(=S)Oc2ccc3ccccc3c2)c1 [Tolnaftate] | > 20 |
| CCC(=O)O[C@]1(C(=O)CCl)[C@@H](C)C[C@H]2[C@@H]3C[C@H](F)C4=CC(=O)C=C[C@]4(C)[C@@]3(F)[C@@H](O)C[C@@]21C [Halobetasol propionate] | 42.4 |
| COC(=O)N(C(=O)N1CO[C@@]2(C(=O)OC)Cc3cc(Cl)ccc3C2=N1)c1ccc(OC(F)(F)F)cc1 [Indoxacarb] | 9.12 |
| O=C(O)Cc1sc(-c2ccccc2)nc1-c1ccc(Cl)cc1 [Fentiazac] | > 50 |
| C[C@]12CCC(=O)C=C1CC[C@@H]1[C@@H]2CC[C@@]2(C)[C@H]1CC[C@]2(O)C(=O)CO [Cortodoxone] | 21.8 |
| OCCN(CCO)c1nc(N2CCCCC2)c2nc(N(CCO)CCO)nc(N3CCCCC3)c2n1 [Dipyridamole] | 24.3 |
| CCCCCCCCCC=CCC1CC(=O)OC1=O (centres unmarked) [(2-Dodecenyl)succinic anhydride] | 74.5 |

Same assay, conditions: read-out: Average AC50 (uM) GH3-TRE-Antag, antagonist mode, 1 nM T3, no GH3 cytotoxicity hit, Average AC50 (uM) GH3-TRE-Antag, 24 h

| Compound | AC50 [µM] |
| --- | --- |
| CCCCCCn1cc[n+](C)c1 [1-Hexyl-3-methylimidazolium hexafluorophosphate] | 53.8 |
| OCCOCCN1CCN(C2=Nc3ccccc3Sc3ccccc32)CC1 [Quetiapine fumarate] | 23.5 |
| Nc1c2c(nc3ccccc13)CCCC2 [Tacrine] | 41.7 |
